# The source made the active and inactive calls. How the calls were made is not given here.
# Experiments:
# [1] = Immunotoxin (HA22) sensitization/mitigation study. Vehicle arm (PBS) (AID 1159510)
# [2] = Immunotoxin (SS1P) sensitization/mitigation study. Vehicle arm (DMEM) (AID 1159513)
# Potency means the concentration at half of the fitted maximal effect.
SMILES,Potency [1],Potency [2]
O=S(=O)(N=Cc1c(O)ccc2ccccc12)c1cccs1,16.6 µM (active),inactive
COc1ccc2c(c1)CC[C@@H](CN(C)CC(=O)O)[C@H]2c1ccccc1,inactive,inactive
CN(C)c1ccc(C2Nc3ccc4ccccc4c3C3=C2C(=O)CC(C)(C)C3)cc1Br (centres undefined),11.8 µM (active),18.7 µM (active)
CN(C)C(=O)c1ccc(S(=O)(=O)c2ccc(NC(=O)[C@@](C)(O)C(F)(F)F)c(Cl)c2)cc1,1.66 µM (active),inactive
Cc1nc2cnc3ccc(C#Cc4cccnc4)cc3c2n1-c1ccc(C(C)(C)C#N)cc1,1.87 µM (active),0.132 µM (active)
O=C(NCCS(=O)(=O)c1ccc(C(F)(F)F)cn1)c1ccc(Cl)cc1,inactive,inactive
CCOc1ccn(-c2ccc(F)cc2)c(=O)c1C(=O)Nc1ccc(Oc2ccnc(N)c2Cl)c(F)c1,18.7 µM (active),23.5 µM (active)
OCCn1cc(-c2cnc3nnn(Cc4ccc5ncccc5c4)c3n2)cn1,inactive,inactive
CC(C)c1ccccc1Cc1cc(C(=O)Nc2ccc(S(=O)(=O)c3ccccc3C(C)(C)C)cc2)c(O)c(O)c1O,0.743 µM (active),3.72 µM (active)
CC1=C[C@@H]2[C@@H]([C@@H](O)C[C@@]3(C)[C@H]2C[C@@H](C)[C@]3(O)C(=O)CO)[C@@]2(C)Cc3cnn(-c4ccccc4)c3C=C12,1.66 µM (active),23.5 µM (active)
COc1c(C)cnc(Cn2cnc3c(Cl)nc(N)nc32)c1C,0.0187 µM (active),0.0105 µM (active)
C[C@@]12O[C@@H](C[C@]1(O)CO)n1c3ccccc3c3c4c(c5c6ccccc6n2c5c31)CNC4=O,0.209 µM (active),0.0296 µM (active)
Nc1nc(Nc2ccc(S(N)(=O)=O)cc2)nn1C(=O)c1c(F)cccc1F,0.833 µM (active),3.72 µM (active)
N#CCNC(=O)c1ccc(-c2ccnc(Nc3ccc(N4CCOCC4)cc3)n2)cc1,5.26 µM (active),16.6 µM (active)
C[C@@H]1C[C@H]2[C@@H]3CCC4=CC(=O)C=C[C@]4(C)C3(F)[C@@H](O)C[C@]2(C)[C@@]1(O)C(=O)CO (some centres undefined),0.059 µM (active),inactive
Cc1ccc2c(c1)C(=O)[C@@]1(O)CCN(c3ccccc3)C1=N2,inactive,inactive
CCOC(=O)[C@@H](N)CCC(=O)N[C@@H](CSCc1ccccc1)C(=O)N[C@@H](C(=O)OCC)c1ccccc1,23.5 µM (active),inactive
CCCCCCCc1ccc(CCc2cccc(O)c2C(=O)O)cc1,23.5 µM (active),18.7 µM (active)
CCn1c(-c2nonc2N)nc2cnc(Oc3cccc(NC(=O)c4ccc(OCCN5CCOCC5)cc4)c3)cc21,18.7 µM (active),7.43 µM (active)
CCCCc1nc2cc(C=CC(=O)NO)ccc2n1CCN(CC)CC,0.118 µM (active),0.264 µM (active)
Cc1[nH]c2ccccc2c1CCNCc1ccc(C=CC(=O)NO)cc1,0.0105 µM (active),0.0296 µM (active)

SMILES,Potency [1],Potency [2]
CO[C@H]1C=CC=C(C)C(=O)NC2=CC(=O)C(NCCN(C)C)=C(C[C@@H](C)C[C@H](OC)[C@@H](O)[C@@H](C)C=C(C)[C@@H]1OC(N)=O)C2=O,0.0059 µM (active),3.32 µM (active)
O=C1[C@H](Cc2ccc(O)cc2)N2C(=O)CCN(C(=O)NCc3ccccc3)[C@H]2CN1Cc1cccc2ccccc12,6.62 µM (active),2.35 µM (active)
Nc1cccc(S(=O)(=O)N2CCCN(S(=O)(=O)c3ccc4c(c3)OCCO4)CC2)c1,inactive,inactive
COc1cc2c(cc1O)CC[C@@H]1[C@@H]2CC[C@]2(C)[C@@H](O)CC[C@@H]12,0.418 µM (active),0.833 µM (active)
CC[C@@H](C(=O)O)C1CC[C@H](C)C([C@@H](C)[C@H](O)[C@H](C)C(=O)[C@H](CC)C2O[C@]3(C=C[C@@H](O)[C@]4(CC[C@@](C)(C5CC[C@](O)(CC)[C@H](C)O5)O4)O3)[C@H](C)C[C@@H]2C)O1 (some centres undefined),0.0418 µM (active),20.9 µM (active)
COc1cc(OC2CCN(C)CC2)ccc1Nc1ncc2c(n1)n(C1CCCC1)c(=O)n2C,10.5 µM (active),16.6 µM (active)
O=C(O)CCc1ccc(NCc2cccc(Oc3ccccc3)c2)cc1,inactive,inactive
COc1cc2c(Oc3ccc(-c4cnc(Nc5ccc(F)cc5)n(C)c4=O)cc3F)ccnc2cc1OCCCN1CCOCC1,18.7 µM (active),20.9 µM (active)
Cc1ccc(C(=O)N(CCCN)[C@@H](c2nc3cc(Cl)ccc3c(=O)n2Cc2ccccc2)C(C)C)cc1,0.0037 µM (active),0.0053 µM (active)
COC(=O)C1=C(C)NC(C)=C(C(=O)OCCCN2CCC(c3ccccc3)(c3ccccc3)CC2)[C@H]1c1cccc([N+](=O)[O-])c1,16.6 µM (active),26.4 µM (active)
Cc1n[nH]c(C)c1Cc1sc2c(c1C(=O)N1C[C@H](O)CO1)c(=O)n(C)c(=O)n2CC(C)C,0.0019 µM (active),inactive
C1Cc2[nH]nc(-c3nn[nH]n3)c2C1,inactive,inactive
O=C(C=Cc1cccnc1)NCCCCC1CCN(C(=O)c2ccccc2)CC1,inactive,inactive
O=C(Nc1cccnc1)N1CCC(Cc2cccc(Oc3ccc(C(F)(F)F)cn3)c2)CC1,16.6 µM (active),6.62 µM (active)
Cn1c(Nc2ccc(C(F)(F)F)cc2)nc2cc(Oc3ccnc(-c4ncc(C(F)(F)F)[nH]4)c3)ccc21,11.8 µM (active),23.5 µM (active)
CC(C)(N)C(=O)N[C@H](COCc1ccccc1)C(=O)N1CCC2(CC1)CN(S(C)(=O)=O)c1ccccc12,18.7 µM (active),8.33 µM (active)
Fc1cc(-c2cccc3ncc(-c4cnn(C5CCNCC5)c4)nc23)cc(F)c1CN1CCOCC1,23.5 µM (active),23.5 µM (active)
COc1cc(Oc2ccnc3cc(OC)c(OC)cc23)ccc1NC(=O)NC(C)c1nccs1 (centres undefined),16.6 µM (active),20.9 µM (active)
Cc1ccc(-c2ncn(-c3ccc(Nc4nccc(-c5cccc(N6CCOCC6)c5)n4)cc3)n2)cn1,0.0264 µM (active),0.0235 µM (active)
C[C@@H]1CCN(C(=O)CC#N)C[C@@H]1N(C)c1ncnc2[nH]ccc12,inactive,inactive
CCOc1cc(N2CCC(O)CC2)ccc1Nc1ncc2c(n1)N(C)c1ccccc1C(=O)N2C,13.2 µM (active),16.6 µM (active)

# Reference: PubChem BioAssay (NCATS)
